Sampled rows, rich in hits. Any-hit rate of the full collection: about 6.9%.
FXIa inh mix – FXIa protease inhibitors in compound pools, primary screen, biochemical, 10-compound mixtures | Coagulation factor XI (Homo sapiens), P03951 | purified FXIa, fluorogenic substrate, pooled mixtures | actives 0.19% (n = 62,000) | inhibition, % at 5 µM;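 also: each value is inhibition by a whole ten-compound pool holding the compound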
HER2 expr 66K – inhibitors of Her2 protein expression, primary screen, SKBR-3 cells, AlphaScreen, 66K library. Receptor tyrosine-protein kinase erbB-2 (Homo sapiens), P04626. SKBR-3 HER2 protein level, 18-24 h; hits give low values. HER2 level % of control, % at 10 µM. actives 0.69% (n = 65,000). AID 645, 2007;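 active = HER2 level under 5% of the carrier-only control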;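 also: lower value means stronger loss of Her2 protein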
M1 antagonist – antagonists of rat M1 muscarinic receptor; CHO-M1 cells, Fluo-4 calcium, ACh EC80 antagonist mode; hits give low values; B-score at 10 µM; actives 3.4% (n = 64,000); AID 628, 2007;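 active = calcium fluorescence response, raw or row-and-column corrected B-score, differing from the plate sample mean either way at a set confidence level, mostly lower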
FXIIa inh mix – human factor XIIa inhibitors, primary screen, biochemical, pooled compound mixtures, fluorogenic substrate; Coagulation factor XII (Homo sapiens), P00748; purified FXIIa; inhibition, % at 5 µM; actives 0.2% (n = 62,000); AID 684, 2007
M1 agonist – M1 muscarinic receptor agonists, primary screen, CHO-M1 cells, Fluo-4 calcium, agonist mode; actives 3% (n = 64,000); Fluo-4 calcium fluorescence; hits give high values; Muscarinic acetylcholine receptor M1; AID 626, 2007; B-score at 10 µM;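 active = fluorescence rise, raw or as B-score row- and column-corrected plate score, outside the 99.7% band of its plate's samples, either direction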
JNK3 inh – JNK3 kinase activity inhibitors, primary screen, biochemical, human, purified enzyme | Mitogen-activated protein kinase 10 (Homo sapiens), P53779 | HTS | inhibition, % at 8 µM | actives 0.61% (n = 60,000) | AID 746, 2007; in the data active = inhibition above about 17%
Target sequence (P53779 whole entry, looked up): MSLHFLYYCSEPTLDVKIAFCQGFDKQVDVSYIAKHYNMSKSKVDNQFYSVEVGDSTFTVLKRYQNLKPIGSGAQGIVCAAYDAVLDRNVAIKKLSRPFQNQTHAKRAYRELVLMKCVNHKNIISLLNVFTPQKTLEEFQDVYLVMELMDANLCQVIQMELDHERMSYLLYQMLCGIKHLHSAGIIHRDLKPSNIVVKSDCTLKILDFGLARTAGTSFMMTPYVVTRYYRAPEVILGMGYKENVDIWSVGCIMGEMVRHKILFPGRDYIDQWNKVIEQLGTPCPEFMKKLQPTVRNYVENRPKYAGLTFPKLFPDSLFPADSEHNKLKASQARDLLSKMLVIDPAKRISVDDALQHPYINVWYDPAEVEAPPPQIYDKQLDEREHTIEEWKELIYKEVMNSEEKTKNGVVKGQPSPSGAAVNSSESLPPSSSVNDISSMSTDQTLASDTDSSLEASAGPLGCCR
Numbers stand for hits; 0 = inactive; - = no result shown. Rule as the data show it, unless noted: active = inhibition above about 20% (passing the limit was not always enough); inactive = the rest.

SMILES	FXIa inh mix	HER2 expr 66K	M1 antagonist	FXIIa inh mix	M1 agonist	JNK3 inh
COc1ccc2c(c1)c1ncn(Cc3ccco3)c(=O)c1n2C	0	0	0	0	0	19
COc1ccc(S(=O)(=O)N2CCCC2C(=O)Nc2ccc(C(C)=O)cc2)cc1 (stereo not given)	0	0	0	0	0	0
Cc1nc2ccccc2c(=O)n1/N=C/c1ccncc1	0	0	0	0	0	0
CCOC(=O)c1cc2occc2n1CC(=O)N1CCCc2ccccc21	0	0	0	0	0	0
Fc1ccc(-c2cc(C(F)(F)F)nc(N3CCCCC3)n2)cc1	0	0	0	21	0	-
CC1CN(c2nc3ccccc3nc2C(C#N)C(=O)NCc2ccc3c(c2)OCO3)CC(C)O1 (stereo not given)	0	0	0	0	9.8	0
O=C(O)c1cccc(NS(=O)(=O)c2ccc3nnn(O)c3c2)c1	0	0	0	37	0	-
COc1cc(NC(=O)CSc2nccc(C)n2)c(C(=O)O)cc1OC	0	0	1.2	0	0	0
COCc1nnc(NC(=O)c2ccc(S(=O)(=O)N(C)C3CCCCC3)cc2)o1	0	0	0	0	0	0
CCN(CC)CCCN1C(=O)C(=O)/C(=C(/O)c2ccc3c(c2)CC(C)O3)C1c1cccnc1 (stereo not given)	-	0	0	-	0	0
Cc1cc(NS(=O)(=O)c2cccs2)no1	0	-30	0	0	0	0
CN(CC(=O)NCc1cccs1)S(=O)(=O)c1cccc2nsnc12	0	0	0	0	0	0
COC(=O)c1c(-c2cccs2)csc1NC(=O)CN1CCOCC1	0	0	0	0	0	23
COc1cccc(-c2nnc(SCC(=O)Nc3ccc(S(N)(=O)=O)cc3)n2C)c1	0	0	0	0	0	0
COc1ccccc1N1CCN(CC(=O)Nc2cc(C)nn2-c2nc(C)cc(C)n2)CC1	0	0	0	0	3.4	-
O=C(O)CCc1nn2cc(-c3ccccc3)nc2[nH]c1=O	-	-19	0	-	0	0
C=CCc1cccc2cc(C(=O)N(CC)CC)c(=O)oc12	0	0	0	0	0	0
COc1ccc(C2(O)CCN(C(=O)Cc3cccnc3)CC2)cc1	0	-	0	0	0	-
Cc1cc(NC(=O)c2noc3c2CCc2ccccc2-3)no1	42	-	0	0	0	0
COc1ccccc1Nc1cc(C(=O)NCCCN2CCOCC2)c2ccccc2n1	0	0	0	0	0	0
CCOC(=O)/C=C/S(=O)(=O)c1ccc(NC(C)=O)cc1	0	-22	1.9	0	0	0
Cc1c(NC(=O)c2ccc(F)cc2)c(=O)n(-c2ccccc2)n1C	0	0	0	0	0	0
N#CC1=C(SCC(=O)c2ccccc2)NC2=C(C(=O)CCC2)C1c1ccco1 (stereo not given)	-	0	0	-	0	58
O=c1[nH]c(Nc2nc3ccccc3o2)nc2c1CCCC2	0	-3.3	0	0	0	0
O=C(CN1CCCC1)NCC12CC3CC(CC(C3)C1)C2	0	0	0	0	0	0
SMILES	FXIa inh mix	HER2 expr 66K	M1 antagonist	FXIIa inh mix	M1 agonist	JNK3 inh
C=C(C)c1cccc(C(C)(C)NC(=O)N2CC(C)OC(C)C2)c1 (stereo not given)	0	0	-	22	-	0
Cc1ccc2nc(Cc3ccc(N)cc3)oc2c1	0	0	0	0	0	21
CCN1CCc2c(C#N)c(N3CCCCC3)nc(N3CCOCC3)c2C1	-	-22	0	-	0	0
COc1ccc(OC)c2[nH]c(=O)c(CCNC(=O)c3ccc(Br)o3)cc12	-	0	0	-	0	0
CC(C)(C)OC(=O)N1CCC(C(=O)N[C@H](Cc2ccccc2)C(=O)O)CC1	0	0	0	0	0	0
O=C(O)C1CCC(=O)N1C1c2ccccc2Oc2ccccc21 (stereo not given)	0	0	0	0	0	0
COc1cccc(C(=O)OC(C)CN2CCCC2)c1 (stereo not given)	0	0	0	0	0	0
CCCC(=O)N1CCN(c2nc(CC(C)C)c3c(c2C#N)CCC3)CC1	-	0	0	-	0	0
O=C(NCCN1CCOCC1)c1cc2ccccc2o1	0	0	0	34	0	-
CCOC(=O)C1CCCN(C(=O)C2c3ccccc3Oc3ccccc32)C1 (stereo not given)	0	0	0.68	0	0	0
COCCNC(=O)c1ccc2ccccc2n1	0	0	0	0	0	0
Cc1cc2ncn(CCOc3ccccc3C#N)c2cc1C	0	0	0	0	0	0
Cc1ccc(C(=O)CC2(O)C(=O)N(CN3CCOCC3)c3ccccc32)cc1 (stereo not given)	0	0	0	73	0	0
Cc1csc(CCc2nc(C)cs2)n1	0	0	0	22	0	0
O=C(NCc1ccccc1)NC1(C(=O)N2CCN(c3ccccc3)CC2)CCCCC1	0	0	0	0	0	0
CCN(CC)S(=O)(=O)c1csc(C(=O)NCc2ccccc2)c1	0	0	0	0	0	-
COC(=O)c1sc(N2C(=O)C(O)=C(C(=O)c3ccc(C)o3)C2c2ccc(F)cc2)nc1C (stereo not given)	40	0	0	0	0	0
O=C(Nc1ccccc1NC(=O)NC1CCCCC1)NC1CCCCC1	0	-15	-	0	-	0
CC(=O)N1CCC2(CC1)C(C#N)=C(N)Oc1n[nH]c(C)c12	0	0	0	0	0	-
CCCCn1cc(SCC(=O)O)c2ccccc21	0	0	21	0	0	0
C/C(NCc1cccnc1)=C(\C#N)C(=O)NCc1ccccc1	0	0	2.2	0	0	0
O=C(CN1C(=O)c2ccccc2S1(=O)=O)N1CCc2ccccc2C1	0	0	0	0	0	0
Cc1c(NC(=O)c2noc3c2CCc2ccccc2-3)c(=O)n(-c2ccccc2)n1C	0	0	0	0	0	0
N#CC(C(=O)NC1CCCCC1)c1nc2ccccc2nc1N1CCOCC1 (stereo not given)	0	0	0	0	84	0
COC(=O)c1ccc(C2C(C(=O)OCC(C)C)=C(C)N=C3SCCC(=O)N32)cc1 (stereo not given)	29	0	0	0	0	0
SMILES	FXIa inh mix	HER2 expr 66K	M1 antagonist	FXIIa inh mix	M1 agonist	JNK3 inh
COC(=O)C1CCN(c2nc3ccccc3nc2C(C#N)C(=O)NCCc2ccccc2)CC1 (stereo not given)	-	0	0	-	25	0
COc1cc(OC)c(-c2nn3c(-c4ccco4)nnc3s2)cc1OC	0	0	0	0	4.4	0
Cc1ccc(Cn2cccc(NC(=O)c3ccco3)c2=O)cc1	0	0	0	0	0	0
CCNC(=O)C1CC(=O)N(CC)C(=Nc2cc(Cl)c(O)c(Cl)c2)S1 (stereo not given)	0	0	0	0	0	0
CCCOc1ccc(C(=O)CCN2CCCCC2)cc1	0	-20	0	0	0	0
C=CCc1ccccc1OCC(O)CNC (stereo not given)	0	0	0	0	0	0

Screening data deposited in PubChem by several laboratories.
